Source: PubChem BioAssay (NCATS)
Inconclusive results are not listed. Where a call stands in place of a potency, no number is given. The source made the active and inactive calls. Calls come from the whole dose curve; as a rule, active = well fitted inhibition curve with a large enough effect in the main read-out, with a control signal flat (not every such curve was filed as active); inconclusive = small, poorly fitted or top-dose-only effect, or effect the other way, or a change in a side signal; inactive = no such curve, though single readings can be large or run the other way.

assay: Nrf2 qHTS screen for inhibitors: Validation (AID 493153); conditions: A549 ARE-Fluc reporter, 18-24 h; Potency: luciferase luminescence; viability change: measured here: cytotoxicity max response; luciferase luminescence, at 46.1 µM (top of the series)
Source text: NIH Molecular Libraries Probe Production Network [MLPCN] NIH Chemical Genomics Center [NCGC] MLPCN Grant: R03-MH092170-01 Assay Provider: Shyam Biswal, Johns Hopkins University Assay Overview: Nrf2 is a transcription factor that maintains cellular redox homoestasis and protects cells from xenobiotics. Nrf2 binds to the antioxidant response element (ARE) to induce gene expression of a broad spectrum of genes that encode for antioxidants. […] Finding a small molecule that act as an inhibitor of Nrf2 function would represent a novel therapeutic target that could lead to improvement in survival of patients undergoing chemo- and/or radio- therapy. 1. Shibata, T., et al., Genetic Alteration of Keap1 Confers Constitutive Nrf2 Activation and Resistance to Chemotherapy in Gallbladder Cancer. Gastroenterology, 2008. 2. Sjoblom, T., et al., The consensus coding sequences of human breast and colorectal cancers. Science, 2006. 314(5797): p. 268-74.
Assay Protocol Summary: A concentration-response assay was performed with A549 ARE_Fluc cells which are suspended in 5% FBS OPTI-MEM. Five uL were dispensed into 1536-well white TC-treated plate using the Kalypsys dispenser to achieve a density of 5000 cells/well in all columns except column 1. The plate is incubated at 37deg C at 5% CO2 for 2 hours before 23 nL of compounds are added with the Kalypsys pin tool equipped with a 1,536-pin array containing 10-nL slotted pins (FP1S10, 0.457-mm diameter, 50.8 mm long; V&P Scientific). The control compounds Budesonide and Staurosporine are both added at a concentration of 2mM and Budesonide is also added as a 1:10 titration, starting at 200uM, to achieve dose-response. After an 18-24 hour incubation at 37deg C at 5% CO2, 5ul of medium is added to column 1. Afterwards 1ul of 5x of CellTiter-Fluor (Promega) is added to every well. The plate is then incubated at 37deg C at 5% CO2 for 30 minutes before they are read on the ViewLux (Perkin Elmer) for a fluorescent read Ex=405(10)/Em=525(10) for a 3 second exposure, 2x binning, and high gain. Then 3 uL of 3x BugLite is dispensed into all wells and the plate is incubated at ambient room temperature for 15 minutes. Afterwards another ViewLux read is performed using the clear filter to get a luminescent read with the settings of 40 second exposure, 2x binning, and high gain. Cytotoxicity is assessed through the first fluorescent read and then biochemical activity against Nrf2 is measured in the luminescent read.

Structure (SMILES) | Potency | viability change [%]
O=C(O)c1ccccc1Nc1cccc(OCc2ccc3ccccc3n2)c1 | inactive | -13.9
CCN1C(=O)C=CC1=O | inactive | 1.81
CCCCCC(O)CCCC(=O)O (stereo not given) | inactive | 0.592
Cn1c(=O)[nH]c2ncn(C)c2c1=O | inactive | 1.53
Cn1ccnc1 | inactive | 2.46
O=C(O)C1=CC(=C(c2ccc(O)c(C(=O)O)c2)c2ccc(O)c(C(=O)O)c2)C=CC1=O | inactive | -5.86
O=[N+]([O-])c1cccc2cn[nH]c12 | inactive | -18.2
CC(N)(Cc1ccc(O)cc1)C(=O)O (stereo not given) | inactive | 11.6
c1ccc2nc(C3=NCCN3)ccc2c1 | inactive | 1.31
O=c1onc2cnc3ccccc3n12 | inactive | -4.79
C=C(C)C1CC=C(C(=O)O)CC1 (stereo not given) | inactive | 1.77
C=CC1(C)CC(=O)C2(O)C(C)(O1)C(OC(C)=O)C(O)C1C(C)(C)CCC(O)C12C (stereo not given) | inactive | 4.77
O=c1ccn([C@@H]2O[C@H](COP(=O)(O)OP(=O)(O)O)[C@@H](O)[C@H]2O)c(=O)[nH]1 | inactive | 3.88
CCCCCCCCCC[Si](C)(C)CCC(=O)NC(Cc1ccc(C)cc1)c1ccccc1 (stereo not given) | inactive | -1.11
CC(C)C[C@H](NC(=O)[C@H](O)[C@H](N)Cc1ccccc1)C(=O)O | inactive | 5.98
COc1cc(CC(=O)O)ccc1O | inactive | 3.47
O=S(=O)(c1cccc2c(Cl)cccc12)N1CCCNCC1 | inactive | 2.63
CC(C)[C@@H]1CC[C@@H](C)C[C@@H]1P(=O)(c1ccccc1)c1ccccc1 | inactive | -1.08
O=C(O)/C=C/c1ccc(O)c(O)c1 | inactive | 3.15
C[C@@]1(C2CCCC2)Cc2cc(OCC(=O)O)c(Cl)c(Cl)c2C1=O | inactive | -4.41
